The values below come from paper PMC4336329 (PLoS ONE, 2015).

Hit rate of the full screen: of about 310,000 compounds, about 14,000 (4.5%) showed an effect of 50% or more. The effect is printed as a negative number. The sample holds strong results, similar compounds and a random draw of the others, so the mix is not that of the screen.
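Further: peak tail current of the secondary pulse compared with the same well before compound.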

This assay deals with human ether-à-go-go-related gene (hERG) potassium channel (human, UniProt Q12809). The assay is described as follows: primary screen, population patch clamp on CHO cells stably expressing hERG; higher = less effect of the substance.
Chain of human ether-à-go-go-related gene (hERG) potassium channel (Q12809 whole entry, looked up): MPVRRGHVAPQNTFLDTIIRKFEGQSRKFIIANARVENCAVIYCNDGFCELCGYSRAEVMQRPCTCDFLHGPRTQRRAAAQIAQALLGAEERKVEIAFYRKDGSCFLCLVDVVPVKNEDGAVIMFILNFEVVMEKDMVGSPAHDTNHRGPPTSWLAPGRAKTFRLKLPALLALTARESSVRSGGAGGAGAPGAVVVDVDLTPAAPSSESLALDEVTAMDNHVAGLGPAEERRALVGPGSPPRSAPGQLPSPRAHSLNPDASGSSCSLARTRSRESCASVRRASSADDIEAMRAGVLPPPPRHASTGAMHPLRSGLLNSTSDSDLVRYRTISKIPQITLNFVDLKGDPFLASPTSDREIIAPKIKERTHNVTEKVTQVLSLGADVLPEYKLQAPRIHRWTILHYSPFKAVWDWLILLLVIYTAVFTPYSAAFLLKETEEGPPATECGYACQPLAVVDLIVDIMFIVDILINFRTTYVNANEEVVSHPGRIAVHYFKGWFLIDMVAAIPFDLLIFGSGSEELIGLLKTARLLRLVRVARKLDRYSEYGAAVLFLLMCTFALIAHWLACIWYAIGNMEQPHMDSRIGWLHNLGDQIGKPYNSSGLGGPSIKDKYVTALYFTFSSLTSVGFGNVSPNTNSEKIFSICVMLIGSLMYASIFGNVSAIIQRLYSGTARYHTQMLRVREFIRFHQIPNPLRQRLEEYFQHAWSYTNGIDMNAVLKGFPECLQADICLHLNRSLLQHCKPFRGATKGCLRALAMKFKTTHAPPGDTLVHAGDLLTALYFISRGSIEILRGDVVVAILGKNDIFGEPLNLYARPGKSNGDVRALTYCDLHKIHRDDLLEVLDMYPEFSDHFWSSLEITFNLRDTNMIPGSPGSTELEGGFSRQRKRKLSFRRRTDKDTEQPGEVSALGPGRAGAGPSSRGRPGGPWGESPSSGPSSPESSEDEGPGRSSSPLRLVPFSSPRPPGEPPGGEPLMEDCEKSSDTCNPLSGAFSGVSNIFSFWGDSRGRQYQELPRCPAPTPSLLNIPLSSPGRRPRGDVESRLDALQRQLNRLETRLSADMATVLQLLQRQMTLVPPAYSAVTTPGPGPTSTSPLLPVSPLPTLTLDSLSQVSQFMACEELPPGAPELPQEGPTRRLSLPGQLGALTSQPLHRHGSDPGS
As to `O=C(CN1CCN(c2ccccc2O)CC1)NC(=O)NC1CCCC1`, the “hERG current change (%, negative = inhibition) at 10uM” value is on record as -0.609%. Next, `O=C(NCC1CCCO1)C1CCN(C2CCN(Cc3ccco3)CC2)CC1` (stereo not drawn): -51%.

In the case of `Cc1cccc2cc(CN(CCN(C)C)C(=S)NCc3ccco3)c(=O)[nH]c12`, the “hERG current change (%, negative = inhibition) at 10uM” value is listed as -38.9%. For the compound `Cc1cc(C)cc(N(CCC#N)C(=O)COC(=O)CN2C(=O)NC(C)(C)C2=O)c1`, the “hERG current change (%, negative = inhibition) at 10uM” value was 19.6%.

For `COc1ccc(C(=O)Nc2c3c(nn2-c2cccc(Cl)c2)CS(=O)C3)cc1` (stereo not drawn), the “hERG current change (%, negative = inhibition) at 10uM” value was found to be -25.6%. For `COC(=O)c1ccc(Sc2ccccc2NS(=O)(=O)c2ccc(OC)cc2)nc1`, the “hERG current change (%, negative = inhibition) at 10uM” value is 9.67%. Next, `CCN1CCN(c2cc(C)c3cc(NC(=O)c4ccc(C)c(C)c4)ccc3n2)CC1`: -43.3%; `COc1cc2c(c(OC)c1OC)-c1ccc(O)c(=O)cc1C(NC(C)=O)CC2` (stereo not drawn): 13.7%. Next, `Cc1cccc(NC(=O)CCN2C(=O)c3cccc([N+](=O)[O-])c3C2=O)c1`: 10.8%; `CC(C)O.COC(=O)Nc1ccc2c(c1)N(C(=O)CCN1CCN3CCCC3C1)c1ccccc1CC2.Cl.O` (stereo not drawn): 1.43%; `CN1CCN(c2nc(-c3ccc(Cl)s3)cs2)CC1`: -3.91%. As to `COc1cc2c(cc1OC)CN(CCOc1ccc(Br)cc1)CC2`, the “hERG current change (%, negative = inhibition) at 10uM” value is -68.8%. In the case of `CCN(CC)CCn1c(=S)[nH]c2ccc(Cl)cc2c1=O`, the “hERG current change (%, negative = inhibition) at 10uM” value was -60.8%. Next, `O=C(Cn1ncc2c3ccccc3n(Cc3ccc(Cl)cc3)c2c1=O)NCCCN1CCCC1=O`: -34.5%. Next, `Cc1ccc(NC(=O)c2nc(C)n(-c3ccc([N+](=O)[O-])cc3)n2)cc1`: -32.2%. `CN(C)C(CNS(=O)(=O)c1ccc(Br)cc1)c1cccnc1` (stereo not drawn): the “hERG current change (%, negative = inhibition) at 10uM” value worked out at -11.3%. Next, `CC(=O)N1CCN(S(=O)(=O)c2cccc(C(=O)N(Cc3ccccc3)c3cccc(C)c3)c2)CC1`: -27.4%; `Cc1ccc(F)cc1CNC(=O)C1CCC(=O)N(CCCN2CCCC2=O)C1` (stereo not drawn): 14.6%. With `CCOc1ccccc1N1CC(C(=O)Nc2ccccc2N2CCOCC2)CC1=O` (stereo not drawn), the “hERG current change (%, negative = inhibition) at 10uM” value came to 12.5%. Next, `CC(C)Oc1ccc(C(=O)NC2CCN(Cc3ccccc3)CC2)cc1`: -60.8%. Regarding `O=C(Oc1ccc(F)cc1)c1cccnc1`, the “hERG current change (%, negative = inhibition) at 10uM” value was 17.1%. For `CC(C)CCNC(=O)CCCc1ccccc1`, the “hERG current change (%, negative = inhibition) at 10uM” value is 14.5%. Regarding `Cc1ccc(S(=O)(=O)N2CCC(N3CCC(C)CC3)CC2)cc1`, the “hERG current change (%, negative = inhibition) at 10uM” value was -29.1%. Turning to `COC(=O)C(C(=O)OC)C(C[N+](=O)[O-])c1ccc(OC)c(OC)c1` (stereo not drawn), the “hERG current change (%, negative = inhibition) at 10uM” value is -22.7%. `CCOC(=O)c1nn(-c2ccc(Cl)cc2)c(C)cc1=O`: the “hERG current change (%, negative = inhibition) at 10uM” value is -0.00902%. On to `Cc1ccc(C(=O)OCC(=O)NCc2ccco2)cc1`, for which the “hERG current change (%, negative = inhibition) at 10uM” value is -8.9%. Next, `CC(NCC(O)c1ccc([N+](=O)[O-])cc1)C12CC3CC(CC(C3)C1)C2` (stereo not drawn): -69.4%; `CC(C(=O)N1CCN(c2ccccc2F)CC1)c1ccc([N+](=O)[O-])cc1` (stereo not drawn): -68.4%. Take `O=c1cc(CNc2cc(C(F)(F)F)cc(C(F)(F)F)c2)nc2sccn12`: the “hERG current change (%, negative = inhibition) at 10uM” value is on record as -6.36%. As to `O=C1N/C(=C/c2ccc(N3CCOCC3)cc2)C(=O)N1Cc1ccc(F)cc1`, the “hERG current change (%, negative = inhibition) at 10uM” value is listed as 22.1%. Turning to `CCOC(=O)N1CCN(C(=O)CSCC(=O)Nc2nc(-c3cccs3)cs2)CC1`, the “hERG current change (%, negative = inhibition) at 10uM” value is reported as -31.4%. Next, `O=C(CNc1n[nH]c(=O)[nH]c1=O)N/N=C/c1ccccc1`: 2.89%. For the compound `COc1ccc(/C=N/NC(=O)c2cc(-c3cccn3C)n[nH]2)cc1OC`, the “hERG current change (%, negative = inhibition) at 10uM” value is -27.5%. Next, `O=C(NCc1ccc2c(c1)OCO2)c1ccc(CN2CCc3ccccc3C2)cc1`: -52.5%; `COc1ccc(N2CCN(CC(O)COCCOc3ccc(Br)cc3)CC2)cc1.Cl` (stereo not drawn): -69.1%; `CCC1(C(=O)OC)NC(c2ccco2)C2C(=O)N(c3ccc(F)cc3)C(=O)C21` (stereo not drawn): 6.75%. Next, `CCN(CC)c1ccc(/C=N/NC(=O)c2ccc3nc[nH]c3c2)cc1`: -22%; `CC(C)NCCCCOc1ccccc1-c1ccccc1.O=C(O)C(=O)O`: -32.9%. Next, `CSc1nnc([C@@H](N)Cc2c[nH]c3ccccc23)o1.Cl`: 30.1%. Take `COc1ccc(C(=S)N2CCOCC2)cc1OC(=O)c1cc(OC)c(OC)c(OC)c1`: the “hERG current change (%, negative = inhibition) at 10uM” value is recorded as 16.2%. As for `O=C(COC(=O)CNC(=O)c1ccccc1)NCCc1ccccc1`, the “hERG current change (%, negative = inhibition) at 10uM” value is 4.17%. Turning to `CNCC[C@H](Oc1cccc2ccccc12)c1cccs1.Cl`, the “hERG current change (%, negative = inhibition) at 10uM” value is reported as -36%.

Consider `O=C(c1ccco1)N1CCN(CCOc2ccccc2)CC1`, for which the “hERG current change (%, negative = inhibition) at 10uM” value was 0.652%. Next, `O=C(CSCc1ccco1)Nc1cc(C(F)(F)F)ccc1N1CCOCC1`: -49%; `Nc1nnnn1CC(=O)N/N=C/c1ccc(-c2cccc(Cl)c2)o1`: 8.79%; `O=C(COC(=O)c1ccc(S(=O)(=O)Nc2ccccc2)cc1)NCC1CCCO1` (stereo not drawn): 1.33%. Next, `O=C(N1CCOCC1)N1CCC(n2nnc3cc(F)ccc32)CC1`: -7.65%. Next, `CC(C)=CCN1CCN(Cc2nc(-c3ccc(F)cc3)cs2)CC1CCO` (stereo not drawn): -69%. `CCc1nc(SCC(=O)N2CCN(C(=O)c3ccco3)CC2)c2c3c(sc2n1)CCCC3`: the “hERG current change (%, negative = inhibition) at 10uM” value amounted to -46%. On to `CC1CCCCN1CCCNC(=O)c1nn(C)c2c1CSc1ccccc1-2` (stereo not drawn), for which the “hERG current change (%, negative = inhibition) at 10uM” value is listed as -67.1%. Next, `Cn1c(=O)c2c(nc(SCc3ccc(F)cc3)n2C)n(C)c1=O`: 1.9%; `CCCCN(C)Cc1c(C)[nH]c2c(Cl)cccc2c1=O`: -38.7%; `O=C(Nc1cc(F)ccc1F)C1CCCN(c2ncnc3c2nc2n3CCCCC2)C1` (stereo not drawn): -59.5%.

As to `O=C(CCS(=O)(=O)c1ccc(Br)s1)NC1CCCC1`, the “hERG current change (%, negative = inhibition) at 10uM” value was 6.05%. `Brc1c(-c2ccccc2)nc2n1Cc1ccccc1-2`: the “hERG current change (%, negative = inhibition) at 10uM” value came to 21.8%.

With `CC(=O)c1cccc(CN2CCC(CO)(CCCc3ccccc3)CC2)c1`, the “hERG current change (%, negative = inhibition) at 10uM” value was -63.9%. Next, `O=C(NC1CCN(C(=S)NCc2ccco2)CC1)c1ccc(F)cc1`: -51.6%; `Cc1ccc2c(c1)C1CN(C)CCC1N2S(=O)(=O)c1cc(C(F)(F)F)ccc1Cl` (stereo not drawn): -27.6%.

As to `O=C1CSC(=S)N1c1cccnc1`, the “hERG current change (%, negative = inhibition) at 10uM” value is given as -7.65%. In the case of `CCOC(=O)c1nc(NCc2cccnc2)c2ccccc2n1`, the “hERG current change (%, negative = inhibition) at 10uM” value is -15.3%.
